Screening data: PubChem BioAssay, National Center for Advancing Translational Sciences (NCATS)
NPC1 prom act = activates the NPC1 promoter; Huh7 NPC1 promoter luciferase reporter, 24 h; Potency, µM (top dose mostly 9.22 µM), without a hit: at the top dose activation, most hits filed as activators; 320,000 compounds, 2.4% hits; further: % of control where 0% means no effect; nearly all actives have a fitted effect of over 60% in size
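Compounds in DMSO were transferred onto Huh7 NPC1-luciferase reporter cells pre-incubated 2 h; after 24 h at 37 °C, Amplite reagent was dispensed and luminescence recorded 10 min later.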
FLuc modulator = firefly luciferase modulation, counter-screen for miR-21 project; Potency, µM (doses to about 57.5 µM), without a hit: at the highest dose activity change, negative = inhibition, hits mostly inhibitors; P08659; 360,000 compounds, 6.9% hits; AID 588342; purified FLuc, Km substrates, luminescence inhibition;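 further: plate controls were vehicle for no effect and reference inhibitor for full effect; nearly all actives have a fitted effect of over 55% in size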
Target sequence (P08659 whole entry, looked up): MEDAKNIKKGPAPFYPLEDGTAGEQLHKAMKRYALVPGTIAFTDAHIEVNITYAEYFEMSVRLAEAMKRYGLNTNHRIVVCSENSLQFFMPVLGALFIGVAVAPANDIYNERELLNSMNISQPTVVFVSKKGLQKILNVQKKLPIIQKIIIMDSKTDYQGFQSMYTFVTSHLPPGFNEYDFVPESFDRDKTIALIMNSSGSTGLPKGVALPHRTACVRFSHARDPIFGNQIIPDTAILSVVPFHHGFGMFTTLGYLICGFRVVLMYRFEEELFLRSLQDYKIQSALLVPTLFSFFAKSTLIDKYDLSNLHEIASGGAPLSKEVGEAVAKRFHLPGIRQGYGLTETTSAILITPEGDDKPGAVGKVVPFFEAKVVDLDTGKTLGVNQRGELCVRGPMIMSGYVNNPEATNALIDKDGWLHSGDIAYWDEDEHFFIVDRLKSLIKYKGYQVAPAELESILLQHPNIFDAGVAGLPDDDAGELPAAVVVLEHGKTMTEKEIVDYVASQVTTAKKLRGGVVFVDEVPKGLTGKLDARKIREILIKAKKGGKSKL
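Biochemical qHTS of compounds, final roughly 60 µM downward over six points, against 10 nM purified firefly luciferase using Km concentrations of substrates (10 uM D-luciferin, 10 uM ATP) in Tris acetate pH 7.5 buffer; luminescence output.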
ELG1 genotoxic = induces genotoxicity in HEK293T cells with luciferase-tagged ELG1; Potency, µM (titrated, usually from 46 µM), without a hit: at the highest dose activity change, positive = activation, hits mostly activators; AID 504466; HEK293T ELG1-luciferase reporter, luminescence, 16 h; 330,000 compounds, 1.3% hits; further: % of control where 0% means no effect; nearly all actives have a fitted effect of over 60% in size
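Cells (2,000/well) expressing the ELG1-luciferase fusion are dosed by pin tool and kept 16 hr at 37 °C, 5% CO2. Signal comes from ONE-Glo luciferase reagent after 30 min at room temperature.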
SMN2 splice up = SMN2 splice variant enhancement | HEK293 SMN2-luciferase splicing reporter, luminescence, 30-36 h | Potency, µM (top dose mostly 46.1 µM), for inactives: at the top dose activity change, positive = activation, actives largely listed as activators | 210,000 compounds, 2.8% hits; further: % of control where 0% means no effect; nearly all actives have a fitted effect of over 55% in size
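HEK293 cells carry an SMN2 minigene-luciferase reporter in which exon 7 inclusion puts luciferase in frame. Cells were seeded at 2000 cells/well, attached for 10-12 hours, then exposed to compounds for 30-36 hours at 37C before ONE-Glo luminescence.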
ELG1 repair inh = ELG1-dependent DNA repair inhibition; HEK293T ELG1-luciferase reporter, luminescence, 16 h; DNA damage induced by 5-fluorouridine; Potency, µM (highest dose often 46.1 µM), inactives show at the top dose activity change, negative = inhibition, actives largely listed as inhibitors; 330,000 compounds, 2.3% hits; further: on the % scale 0 is the no-effect control and ±100 the full control effect; nearly all actives have a fitted effect of over 55% in size
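Quantitative HTS, concentration-response format. 2,000 cells/well co-treated with 5-fluorouridine and compound, 16 hr in 5% CO2 at 37 °C; ONE-Glo luminescence read after 30 min.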
Rab9 prom act = Rab9 promoter activation. Huh7 Rab9 promoter-luciferase reporter, luminescence, 24 h. Potency, µM (doses to about 9.22 µM), for inactives: at the top dose activation, negative = inhibition, usual class: activators. 320,000 compounds, 2.8% hits. AID 485297; further: % of control where 0% means no effect; nearly all actives have a fitted effect of over 60% in size
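Luminescence read-out: Huh7 cells stably expressing Rab9-luciferase, treated 24 h with compound at 37 °C, then lysed with luciferase reagent for 10 min at ambient before reading.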
Numbers without * were called inactive; [ ] = remark or other dose. An excerpt weighted towards active compounds, which were near 9.3% of everything screened. The call rests on the fitted dose curve; in most records, active means well fitted curve in the direction sought with a large enough effect; inconclusive means small, poorly fitted or top-dose-only effect, or another doubt; inactive means no such curve, though single readings can be large; an effect the other way counts as inactive or inconclusive. Potency means the concentration at half of the fitted maximal effect.

O=C(Nc1ccc(N2CCCC2)cc1)c1cccc(F)c1 was read as NPC1 prom act 0.35µM*, FLuc modulator 1.3µM*, ELG1 genotoxic 0.37µM*, SMN2 splice up 0.63µM*, ELG1 repair inh inconclusive and Rab9 prom act 0.32µM*.
`Cc1ccc(NC(=O)CC2S/C(=N/c3nccs3)N(C)C2=O)c(C)c1` (configuration not stated) gave NPC1 prom act 2%, FLuc modulator 10%, ELG1 genotoxic 5%, SMN2 splice up -15%, ELG1 repair inh -9% and Rab9 prom act -1%.
COc1ccc(C(=O)NCC(=O)c2ccccc2)cc1 was read as NPC1 prom act 2.8µM*, FLuc modulator 12µM*, ELG1 genotoxic 9.2µM*, ELG1 repair inh inconclusive and Rab9 prom act 3.5µM*.
`Cc1ccc2nc(COc3ccccc3NC(=O)COc3ccc(F)cc3)cc(=O)n2c1` gave FLuc modulator 6%.
For O=C(CSc1nnc(-c2ccccc2)c(-c2ccccc2)n1)NCc1ccco1 the results were NPC1 prom act -5%, FLuc modulator -4%, ELG1 genotoxic -4%, SMN2 splice up -3%, ELG1 repair inh 23µM* and Rab9 prom act 0%.
COc1ccc2c(c1)c(=O)oc1c(C)c(OC(C)C(=O)N[C@@H](Cc3c[nH]c4ccc(O)cc34)C(=O)O)ccc12 (some centres not stated) was read as NPC1 prom act 9%, FLuc modulator 12µM*, ELG1 genotoxic -2%, ELG1 repair inh -4% and Rab9 prom act -3%.
For Cc1ccc(-c2nc3c(c(SCC(=O)N4CCCCC4)n2)Cc2cc(C)ccc2O3)cc1 the results were FLuc modulator 0% and SMN2 splice up 0%.
Screening COc1cc(CNC(=O)c2ccc(NC(=O)N3CCCCc4ccccc43)cc2)cc(OC)c1OC returned FLuc modulator -18%.
Screening Cc1ccc(NC(=O)N/C=C/c2ccc(Cl)cc2)cc1 returned NPC1 prom act inconclusive, FLuc modulator -7%, ELG1 genotoxic -2%, SMN2 splice up -18% and ELG1 repair inh 27%.
`Cc1ccc2oc(C(=O)N(C)Cc3ccc(C)o3)c(C)c2c1` gave NPC1 prom act 9%, FLuc modulator 27µM*, ELG1 genotoxic 12%, ELG1 repair inh inconclusive and Rab9 prom act 12%.
`CCN1CCCC1Cn1cnc2c([nH]c3ccc(OC)cc32)c1=O` (configuration not stated) gave NPC1 prom act -1%, FLuc modulator -5%, ELG1 genotoxic 2%, ELG1 repair inh inconclusive and Rab9 prom act -1%.
Screening CC1CCc2nc3ccccc3c(C(=O)OCC(=O)N3CCc4ccccc43)c2C1 (configuration not stated) returned NPC1 prom act 0%, FLuc modulator 4.8µM*, ELG1 genotoxic -11%, SMN2 splice up 2%, ELG1 repair inh 18µM* and Rab9 prom act -1%.
Cc1ccc(NC(=O)CCCSc2nc3ccccc3[nH]2)cc1 was read as NPC1 prom act -1%, FLuc modulator inconclusive, ELG1 genotoxic 0%, SMN2 splice up -20%, ELG1 repair inh -23% and Rab9 prom act 1%.
For O=C(Nc1ccc(Cl)c(Cl)c1)Nc1ccc(N2CCCC2)c(S(=O)(=O)Nc2ccccc2Cl)c1 the results were NPC1 prom act -20%, FLuc modulator 1%, ELG1 genotoxic 0%, SMN2 splice up -46%, ELG1 repair inh inconclusive and Rab9 prom act -34%.
`Cc1cc(C(=O)CSc2nnnn2-c2ccc(O)cc2)c(C)n1Cc1ccc2c(c1)OCO2` gave NPC1 prom act 1%, FLuc modulator 1%, ELG1 genotoxic -38%, SMN2 splice up -38%, ELG1 repair inh 18µM* and Rab9 prom act -1%.
`Cc1nc(CCNC(=O)c2cc(COc3ccc(F)cc3Cl)on2)sc1C` gave NPC1 prom act 22%, FLuc modulator 21µM*, ELG1 genotoxic -4%, ELG1 repair inh inconclusive and Rab9 prom act 12%.
`C/C(=N\NC(=O)c1ccccc1F)c1cccc(NC(=O)c2ccc(C)cc2)c1` gave NPC1 prom act inconclusive, FLuc modulator 2.4µM*, ELG1 genotoxic inconclusive, ELG1 repair inh inconclusive and Rab9 prom act inconclusive.
CCOC(=O)c1sc(/N=C/c2ccc(O)cc2O)cc1C was read as NPC1 prom act 10%, FLuc modulator 1.3µM*, ELG1 genotoxic 7%, SMN2 splice up -2%, ELG1 repair inh 27% and Rab9 prom act 9%.
Screening Cc1cc(-c2nnco2)c(C)n1-c1ccc(F)cc1 returned NPC1 prom act 26%, FLuc modulator 17µM*, ELG1 genotoxic 5%, SMN2 splice up 0%, ELG1 repair inh inconclusive and Rab9 prom act 30%.
CC(=O)Nc1cccc(C(=O)NCCc2ccco2)c1 was read as NPC1 prom act inconclusive, FLuc modulator inconclusive, ELG1 genotoxic 23µM*, ELG1 repair inh inconclusive and Rab9 prom act inconclusive.
For NC(=O)c1ccc[n+]([C@@H]2OC(COP(=O)([O-])OP(=O)(O)OCC3OC(n4cnc5c(N)ncnc54)C(OP(=O)(O)O)C3O)C(O)C2O)c1 (some centres not stated) the results were SMN2 splice up -13%.
Screening COCCCNC(=S)NNC(=O)c1cc(-c2ccncc2)nc2ccccc12 returned NPC1 prom act -1%, FLuc modulator 8.5µM*, ELG1 genotoxic 8%, ELG1 repair inh 19% and Rab9 prom act 0%.
COc1ccccc1N1CCN(C(=O)c2cc3c(s2)CCCCC3)CC1 was read as NPC1 prom act -1%, FLuc modulator -22%, ELG1 genotoxic -12%, ELG1 repair inh -17% and Rab9 prom act 2%.
CC(OC(=O)c1ccc(Cl)nc1)C(=O)NC1(C#N)CCCCC1 (configuration not stated) was read as NPC1 prom act 5%, FLuc modulator 0%, ELG1 genotoxic -6%, ELG1 repair inh 11% and Rab9 prom act 11%.
Cc1cccc(N(CC(=O)Nc2ccc(F)cc2)S(C)(=O)=O)c1 was read as NPC1 prom act -2%, FLuc modulator -1%, ELG1 genotoxic 2%, SMN2 splice up 6%, ELG1 repair inh -3% and Rab9 prom act 0%.
CC(=O)Nc1nc(C)c(Oc2cccc(C(F)(F)F)c2)c(=O)[nH]1 was read as NPC1 prom act 0%, FLuc modulator -1%, ELG1 genotoxic -1%, ELG1 repair inh inconclusive and Rab9 prom act -2%.
For O=C(COc1ccccc1Cl)c1ccc2c(c1)CCCC2 the results were NPC1 prom act inconclusive, FLuc modulator 11µM*, ELG1 genotoxic inconclusive, SMN2 splice up 14µM*, ELG1 repair inh inconclusive and Rab9 prom act 3.5µM*.
COc1cc(OC)cc(C(=O)NCC(=O)Nc2ccc(-c3ccccc3)cc2)c1 was read as NPC1 prom act -6%, FLuc modulator 15µM*, ELG1 genotoxic inconclusive, ELG1 repair inh inconclusive and Rab9 prom act 28%.
`CCCN1CCC(=O)N([C@H](CSc2ccccc2)CC(C)C)CC1` gave NPC1 prom act 3.2µM*, FLuc modulator 21µM*, ELG1 genotoxic inconclusive, ELG1 repair inh 0% and Rab9 prom act 3.2µM*.
Screening CS(=O)(=O)N1CCN(c2nc3ccc(Cl)cc3s2)CC1 returned NPC1 prom act inconclusive, FLuc modulator inconclusive, ELG1 genotoxic 7%, ELG1 repair inh inconclusive and Rab9 prom act inconclusive.
